DAX1 inh-1: inhibits human nuclear receptor DAX1; P51843; HEK293 Gal4-DAX1 luciferase reporter, luminescence; inhibition, % at 6.75 µM; 340,000 compounds, 0.99% hits;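 active means inhibition above the mean over all tested compounds plus 3 SD, cut at about 4.2% in these data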;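 further: inhibition shows as a rise in luminescence from relieved DAX1 repression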
Target sequence (P51843 207-470 limits assumed): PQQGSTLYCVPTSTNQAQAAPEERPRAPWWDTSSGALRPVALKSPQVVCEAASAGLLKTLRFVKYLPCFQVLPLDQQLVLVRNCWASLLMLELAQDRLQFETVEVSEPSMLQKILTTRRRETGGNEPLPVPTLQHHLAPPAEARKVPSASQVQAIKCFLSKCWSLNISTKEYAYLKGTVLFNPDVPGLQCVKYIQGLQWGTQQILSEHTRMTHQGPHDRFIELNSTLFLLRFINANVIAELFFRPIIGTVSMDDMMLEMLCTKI
DAX1 inh-2: DAX1 (NR0B1) inhibition, primary screen. 370,000 compounds, 1.1% hits. HEK293T StAR-luciferase reporter, SF-1/DAX-1 repression relief. inhibition, % at 6.8 µM;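 active means inhibition above the mean over all tested compounds plus 3 SD, cut at about 3.6% in these data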;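 further: higher inhibition means more luminescence from relief of DAX-1 repression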
hgDAF12 agonist: agonists of H. glycines DAF-12 nuclear receptor | HEK293 GAL4-hgDAF12 UAS-luciferase reporter, agonist luminescence; normalized to butyrate control | activation, % at 6.8 µM | 370,000 compounds, 1.8% hits;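 active means activation above a cutoff set at the mean of all screened compounds plus 3 SD, cut at about 10% in these data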
hcDAF12 agonist: H. contortus DAF-12 activation, primary screen | 370,000 compounds, 1.4% hits | HEK293 hcDAF-12 lit1-tk-luc reporter, luminescence; 0% DMSO, 100% Δ7-dafachronic acid | activation, % at 6.8 µM | AID 652067;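 active means activation above the mean of all tested compounds plus 3 SD, cut at about 5.5% in these data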
ssDAF12 agonist: activators of S. stercoralis DAF-12 nuclear receptor. HEK293 ssDAF-12/GRIP1 lit1-tk-luc reporter, luminescence; % of 3 µM dafachronic acid response. activation, % at 6.8 µM. 370,000 compounds, 1% hits;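 active means activation above the mean over all tested compounds plus 3 SD, cut at about 0.9% in these data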
A number is an active result; – = inactive; · = not tested or not shown; ! = not active in a repeat. This is a sample that favours compounds with a hit; in the whole collection about 4.1% have one here.

SMILES | DAX1 inh-1 | DAX1 inh-2 | hgDAF12 agonist | hcDAF12 agonist | ssDAF12 agonist
COC(=O)c1ccc(CN2C(=O)[C@]3(OCCC=C[C@H]3C)c3cc(OC)ccc32)cc1 | · | – | – | – | –
Cc1ccc(-c2nc(N3CCN(C)CC3)c3ccccc3n2)cc1 | – | – | – | 6.3 | –
CC(C)C[C@H]1COc2cc(Br)ccc2S(=O)(=O)N1Cc1ccc(F)cc1F | · | – | – | – | –
O=C(Nc1ccc(F)cc1F)c1ccc2c(c1)OCCO2 | – | – | 12.6 | – | –
CN1CCN(c2nc(-c3ccc(C(C)(C)C)cc3)nc3ccccc23)CC1 | – | – | – | 6.2 | –
COc1ccc2nc(/N=C\N(C)C)sc2c1 | – | – | – | – | –
Cc1c(Br)c(C(=O)N2CCc3ccccc32)nn1C | 4.4 | – | – | – | –
CC(OC(=O)/C(C#N)=C/c1ccco1)C(=O)N(C)c1ccccc1 (configuration not stated) | – | – | – | – | 2.5
Cc1ccccc1Cn1cc(COC(=O)NCC(C)C)nn1 | · | – | – | – | –
Nc1nc(Nc2ccc(Cl)cc2)nc(NCCO)c1[N+](=O)[O-] | · | – | – | – | –
CC(C)(C)C(=O)OC12CCCN(C1)/C(=C/c1ccc(Cl)cc1)C2 (configuration not stated) | · | – | – | – | –
CCOC(=O)[C@]12CCCC=C1N(Cc1ccc(OC)cc1)C(=O)[C@@H]2CC(=O)NCCc1ccccc1OC | · | – | – | – | –
COc1cccc(CC2(CO)CCCN(C(=O)c3cc[n+]([O-])cc3)C2)c1 (configuration not stated) | 5.1 | – | – | – | –
O=C(CCC1CCCC1)NCCCNC(=O)CCC1CCCC1 | – | – | – | 5.9 | –
CC1OC(Nc2cccc3ccccc23)C(O)C(O)C1O (configuration not stated) | – | – | – | – | 1.8
O=C(CSc1nc2ccccc2n1Cc1ccccc1Cl)NN=C/C(Br)=C/c1ccccc1 | · | – | – | – | –
Cc1ccc(S(=O)(=O)NC2c3cccc4cccc(c34)C2Sc2nc(C)cc(C)n2)cc1 (configuration not stated) | – | – | – | – | 1.4
Cc1cc(C(=O)Nc2cccc3cccnc23)ccc1[N+](=O)[O-] | – | – | – | 5.9 | –
O=C(NC1CC1)c1ccc2c(Cl)c3c(nc2c1)CCCC3 | – | – | 11 | – | –
CC1CCc2sc(C(=O)NC3CCCCC3)cc2C1 (configuration not stated) | – | – | 12 | – | –
Cn1nc(C(=O)OCC(=O)Nc2cc(Cl)ccc2C#N)c2ccccc2c1=O | – | – | – | – | –
Cc1cccc(NC(=S)N/C(=N/S(=O)(=O)c2ccccc2)c2ccccc2)c1 | – | – | 12.1! | – | –
CCc1ccc(Nc2nnc(SCC(=O)Nc3cccc(S(=O)(=O)NC4=NCCCCC4)c3)s2)cc1 | – | – | 11.6 | – | –
S=C(Nc1ccc(Br)cc1)OCCN1CCCC12CCC(c1ccccc1)CC2 (configuration not stated) | · | · | – | – | –
O=C(NCc1ccco1)C(Cc1ccccc1)N1C(=O)c2ccccc2C1=O (configuration not stated) | – | – | – | 6.3 | –
SMILES | DAX1 inh-1 | DAX1 inh-2 | hgDAF12 agonist | hcDAF12 agonist | ssDAF12 agonist
OC1(Cc2ccccc2)CCN(c2ncnc3sccc23)CC1 | · | · | – | – | –
O=C(NCCc1c[nH]c2ccccc12)/C(=C/c1cccnc1)NC(=O)c1ccco1 | 4.5 | – | – | – | –
CC(C)c1ccc(/C=N/NC(=O)C2CCCC2)cc1 | – | – | – | 6.0 | –
O=c1[nH]c2ccc(NS(=O)(=O)c3ccc(F)c(Cl)c3)cc2[nH]1 | – | – | – | – | –
COc1ccc(CCNC(=O)c2ccccc2OCc2c(C)noc2C)cc1 | – | 3.7 | – | – | –
COc1ccc(N2CC(O)=C(c3nc(-c4ccc(Cl)cc4)cs3)C2=N)cc1 | – | – | 12 | – | –
O=C(Nc1nc(-c2ccc(Cl)s2)cs1)c1ccco1 | – | – | 12 | – | –
CCCCc1nc2ccccc2[nH]1 | – | – | – | – | –
Cc1ccc(NC(=O)CN(C)C(=O)/C=C/c2cccs2)cc1 | – | – | – | – | 1.3
